The structures appear in SMILES notation.

The target in assay [1] is Protein kinase C gamma type (Homo sapiens) (UniProt P05129). The conditions noted are these: at 1 µM.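 Also: each value is an averaged percent inhibition of the enzyme.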
Assay [2] addresses T1, Protein kinase C iota type (Homo sapiens) (UniProt P41743).
T1 sequence (whole entry): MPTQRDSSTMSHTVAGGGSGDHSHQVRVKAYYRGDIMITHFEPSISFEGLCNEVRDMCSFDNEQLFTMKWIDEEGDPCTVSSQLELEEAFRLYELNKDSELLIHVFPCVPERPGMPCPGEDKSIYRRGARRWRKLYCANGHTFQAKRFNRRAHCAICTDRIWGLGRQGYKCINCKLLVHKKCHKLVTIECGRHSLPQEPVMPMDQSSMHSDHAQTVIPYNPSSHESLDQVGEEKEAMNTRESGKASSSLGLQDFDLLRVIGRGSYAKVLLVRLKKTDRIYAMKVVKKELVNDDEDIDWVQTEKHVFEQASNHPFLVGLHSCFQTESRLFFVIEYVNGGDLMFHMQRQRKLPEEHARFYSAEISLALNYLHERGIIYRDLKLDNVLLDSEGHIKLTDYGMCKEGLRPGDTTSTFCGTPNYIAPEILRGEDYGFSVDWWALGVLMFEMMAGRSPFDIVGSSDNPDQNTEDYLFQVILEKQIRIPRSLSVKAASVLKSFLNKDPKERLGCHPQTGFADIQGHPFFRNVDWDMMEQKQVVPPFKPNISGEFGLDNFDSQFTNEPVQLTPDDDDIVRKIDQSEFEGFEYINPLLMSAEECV
The conditions noted are these: at 0.1 µM.

The target of assay [3] is T1, Protein kinase C iota type (Homo sapiens). The conditions noted are these: at 1 µM.
The target in assay [4] is Protein kinase C theta type (Homo sapiens) (UniProt Q04759). The settings on record: at 0.1 µM.
Protein kinase C theta type (Homo sapiens), sequence (Q04759 whole entry, looked up): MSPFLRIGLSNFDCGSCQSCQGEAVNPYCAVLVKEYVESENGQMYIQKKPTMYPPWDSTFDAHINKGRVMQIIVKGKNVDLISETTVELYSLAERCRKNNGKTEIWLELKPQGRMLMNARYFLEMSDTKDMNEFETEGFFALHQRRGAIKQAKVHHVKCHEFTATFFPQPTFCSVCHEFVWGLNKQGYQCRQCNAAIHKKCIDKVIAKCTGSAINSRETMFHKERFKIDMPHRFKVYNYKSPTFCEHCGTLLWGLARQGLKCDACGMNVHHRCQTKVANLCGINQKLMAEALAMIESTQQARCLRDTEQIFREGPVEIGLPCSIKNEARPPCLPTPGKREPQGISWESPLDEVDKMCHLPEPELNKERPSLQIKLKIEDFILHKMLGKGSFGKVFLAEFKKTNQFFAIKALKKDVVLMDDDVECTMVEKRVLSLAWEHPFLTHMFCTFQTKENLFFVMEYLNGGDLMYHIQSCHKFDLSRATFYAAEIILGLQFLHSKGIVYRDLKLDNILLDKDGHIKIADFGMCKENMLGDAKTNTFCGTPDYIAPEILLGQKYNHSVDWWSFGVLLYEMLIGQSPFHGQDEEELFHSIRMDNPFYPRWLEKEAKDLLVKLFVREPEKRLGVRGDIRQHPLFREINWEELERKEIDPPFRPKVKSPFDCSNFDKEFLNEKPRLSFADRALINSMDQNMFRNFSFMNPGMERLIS
Assay [5] has the same target. The conditions noted are these: at 1 µM.
Assay [6] concerns the target Protein kinase C beta type (Homo sapiens) (UniProt P05771). The conditions noted are these: at 0.1 µM.
Assay [7] shares this target. The conditions noted are these: at 1 µM.
Assay [8] deals with T2, Serine/threonine-protein kinase D1 (Homo sapiens) (UniProt Q15139).
T2 sequence (whole entry): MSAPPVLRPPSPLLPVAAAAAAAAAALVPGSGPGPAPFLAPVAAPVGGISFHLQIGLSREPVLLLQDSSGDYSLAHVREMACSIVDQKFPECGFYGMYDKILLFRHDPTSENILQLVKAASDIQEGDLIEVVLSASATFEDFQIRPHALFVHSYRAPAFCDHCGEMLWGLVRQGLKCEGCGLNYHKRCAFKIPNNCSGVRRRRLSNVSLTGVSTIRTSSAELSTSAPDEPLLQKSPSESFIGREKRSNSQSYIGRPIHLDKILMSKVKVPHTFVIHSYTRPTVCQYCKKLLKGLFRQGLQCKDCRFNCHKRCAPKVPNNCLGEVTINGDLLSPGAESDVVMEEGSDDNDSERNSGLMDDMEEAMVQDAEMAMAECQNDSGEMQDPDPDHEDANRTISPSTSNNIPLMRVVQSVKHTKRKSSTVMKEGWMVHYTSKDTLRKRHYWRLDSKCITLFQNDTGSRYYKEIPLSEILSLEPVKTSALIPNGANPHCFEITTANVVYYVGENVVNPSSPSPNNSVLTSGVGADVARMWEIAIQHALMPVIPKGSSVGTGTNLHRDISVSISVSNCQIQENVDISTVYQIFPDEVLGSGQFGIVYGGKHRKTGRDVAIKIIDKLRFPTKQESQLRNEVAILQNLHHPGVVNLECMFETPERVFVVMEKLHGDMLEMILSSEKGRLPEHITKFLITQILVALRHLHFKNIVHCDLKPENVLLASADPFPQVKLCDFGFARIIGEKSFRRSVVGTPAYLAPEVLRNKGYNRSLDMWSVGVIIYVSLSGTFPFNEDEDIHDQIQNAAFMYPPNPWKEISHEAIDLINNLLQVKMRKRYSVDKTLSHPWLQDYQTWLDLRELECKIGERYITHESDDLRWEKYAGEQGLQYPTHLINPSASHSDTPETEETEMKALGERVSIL
The conditions noted are these: at 0.1 µM.

Assay [9] deals with T2, Serine/threonine-protein kinase D1 (Homo sapiens). The settings on record: at 1 µM.
The target of assay [10] is T3, Serine/threonine-protein kinase D2 (Homo sapiens) (UniProt Q9BZL6).
T3 sequence (whole entry): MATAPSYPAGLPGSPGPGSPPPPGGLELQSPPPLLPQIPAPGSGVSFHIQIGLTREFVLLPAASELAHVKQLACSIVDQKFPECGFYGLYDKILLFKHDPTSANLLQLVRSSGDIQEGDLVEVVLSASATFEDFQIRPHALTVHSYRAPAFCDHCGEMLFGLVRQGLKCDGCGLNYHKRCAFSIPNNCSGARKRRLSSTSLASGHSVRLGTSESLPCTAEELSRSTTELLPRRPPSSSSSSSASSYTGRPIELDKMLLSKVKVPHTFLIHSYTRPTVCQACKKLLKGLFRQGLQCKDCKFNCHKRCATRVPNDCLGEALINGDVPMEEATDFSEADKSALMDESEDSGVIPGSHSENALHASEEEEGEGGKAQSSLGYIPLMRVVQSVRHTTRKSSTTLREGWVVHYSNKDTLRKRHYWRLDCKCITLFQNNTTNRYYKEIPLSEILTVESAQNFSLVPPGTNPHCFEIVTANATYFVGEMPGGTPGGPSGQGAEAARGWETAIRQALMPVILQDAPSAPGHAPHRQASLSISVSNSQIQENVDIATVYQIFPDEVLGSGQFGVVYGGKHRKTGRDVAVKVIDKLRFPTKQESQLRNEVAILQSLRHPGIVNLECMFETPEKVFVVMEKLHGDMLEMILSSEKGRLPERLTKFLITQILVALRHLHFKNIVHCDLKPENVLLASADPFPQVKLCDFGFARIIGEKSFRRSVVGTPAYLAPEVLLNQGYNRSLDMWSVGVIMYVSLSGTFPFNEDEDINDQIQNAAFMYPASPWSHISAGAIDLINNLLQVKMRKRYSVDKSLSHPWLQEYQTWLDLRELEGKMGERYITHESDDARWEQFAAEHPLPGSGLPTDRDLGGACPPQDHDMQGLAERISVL
The settings on record: at 0.1 µM.

Assay [11] deals with T3, Serine/threonine-protein kinase D2 (Homo sapiens). The conditions noted are these: at 1 µM.
The target of assay [12] is T4, Serine/threonine-protein kinase D3 (Homo sapiens) (UniProt O94806).
T4 sequence (whole entry): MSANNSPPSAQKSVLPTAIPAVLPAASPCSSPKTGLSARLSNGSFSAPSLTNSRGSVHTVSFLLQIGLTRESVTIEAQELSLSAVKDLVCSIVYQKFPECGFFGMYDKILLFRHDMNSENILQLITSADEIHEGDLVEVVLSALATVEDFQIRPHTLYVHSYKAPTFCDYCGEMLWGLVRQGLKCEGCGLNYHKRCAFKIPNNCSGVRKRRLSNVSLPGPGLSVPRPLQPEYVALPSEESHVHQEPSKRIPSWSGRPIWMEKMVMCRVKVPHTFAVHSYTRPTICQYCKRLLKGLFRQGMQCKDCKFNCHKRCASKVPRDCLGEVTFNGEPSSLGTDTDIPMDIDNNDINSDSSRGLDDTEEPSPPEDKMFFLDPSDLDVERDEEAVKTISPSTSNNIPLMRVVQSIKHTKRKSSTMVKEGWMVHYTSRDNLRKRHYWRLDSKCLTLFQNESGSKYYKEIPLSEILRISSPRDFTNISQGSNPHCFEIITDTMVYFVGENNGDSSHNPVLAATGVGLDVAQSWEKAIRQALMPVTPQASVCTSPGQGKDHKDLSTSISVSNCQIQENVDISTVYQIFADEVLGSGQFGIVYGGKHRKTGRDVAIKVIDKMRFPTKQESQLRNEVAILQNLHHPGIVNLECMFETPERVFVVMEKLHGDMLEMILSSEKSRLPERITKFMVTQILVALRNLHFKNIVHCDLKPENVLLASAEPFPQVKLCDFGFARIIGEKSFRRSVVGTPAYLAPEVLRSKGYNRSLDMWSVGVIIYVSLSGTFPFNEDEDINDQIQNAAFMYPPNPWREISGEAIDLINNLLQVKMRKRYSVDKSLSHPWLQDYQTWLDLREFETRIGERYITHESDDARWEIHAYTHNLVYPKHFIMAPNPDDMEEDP
The conditions noted are these: at 0.1 µM.

For assay [13], the target named is T4, Serine/threonine-protein kinase D3 (Homo sapiens). The conditions noted are these: at 1 µM.
Assay [14] has as its target T5, cGMP-dependent protein kinase 1 (Homo sapiens) (UniProt Q13976).
T5 sequence (whole entry): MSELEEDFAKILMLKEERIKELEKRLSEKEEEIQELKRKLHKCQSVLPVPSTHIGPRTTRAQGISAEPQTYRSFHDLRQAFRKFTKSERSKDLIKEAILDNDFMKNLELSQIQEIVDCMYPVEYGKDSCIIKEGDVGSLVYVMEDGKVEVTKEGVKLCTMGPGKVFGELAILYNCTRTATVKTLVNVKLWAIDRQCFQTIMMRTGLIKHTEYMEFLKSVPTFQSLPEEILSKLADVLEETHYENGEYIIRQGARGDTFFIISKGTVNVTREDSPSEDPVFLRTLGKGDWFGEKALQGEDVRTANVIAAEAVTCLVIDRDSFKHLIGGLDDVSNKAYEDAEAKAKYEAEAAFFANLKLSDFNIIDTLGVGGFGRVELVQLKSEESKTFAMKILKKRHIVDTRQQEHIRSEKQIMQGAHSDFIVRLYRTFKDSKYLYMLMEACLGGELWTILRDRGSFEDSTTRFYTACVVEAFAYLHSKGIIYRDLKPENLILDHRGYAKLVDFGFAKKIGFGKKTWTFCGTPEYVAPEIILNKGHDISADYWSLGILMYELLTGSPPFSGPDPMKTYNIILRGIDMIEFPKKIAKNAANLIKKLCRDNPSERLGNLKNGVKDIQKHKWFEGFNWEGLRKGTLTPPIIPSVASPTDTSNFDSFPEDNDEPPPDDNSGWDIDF
The conditions noted are these: at 0.1 µM.

The target in assay [15] is T5, cGMP-dependent protein kinase 1 (Homo sapiens). The settings on record: at 1 µM.
Assay [16] addresses T6, cGMP-dependent protein kinase 2 (Homo sapiens) (UniProt Q13237).
T6 sequence (whole entry): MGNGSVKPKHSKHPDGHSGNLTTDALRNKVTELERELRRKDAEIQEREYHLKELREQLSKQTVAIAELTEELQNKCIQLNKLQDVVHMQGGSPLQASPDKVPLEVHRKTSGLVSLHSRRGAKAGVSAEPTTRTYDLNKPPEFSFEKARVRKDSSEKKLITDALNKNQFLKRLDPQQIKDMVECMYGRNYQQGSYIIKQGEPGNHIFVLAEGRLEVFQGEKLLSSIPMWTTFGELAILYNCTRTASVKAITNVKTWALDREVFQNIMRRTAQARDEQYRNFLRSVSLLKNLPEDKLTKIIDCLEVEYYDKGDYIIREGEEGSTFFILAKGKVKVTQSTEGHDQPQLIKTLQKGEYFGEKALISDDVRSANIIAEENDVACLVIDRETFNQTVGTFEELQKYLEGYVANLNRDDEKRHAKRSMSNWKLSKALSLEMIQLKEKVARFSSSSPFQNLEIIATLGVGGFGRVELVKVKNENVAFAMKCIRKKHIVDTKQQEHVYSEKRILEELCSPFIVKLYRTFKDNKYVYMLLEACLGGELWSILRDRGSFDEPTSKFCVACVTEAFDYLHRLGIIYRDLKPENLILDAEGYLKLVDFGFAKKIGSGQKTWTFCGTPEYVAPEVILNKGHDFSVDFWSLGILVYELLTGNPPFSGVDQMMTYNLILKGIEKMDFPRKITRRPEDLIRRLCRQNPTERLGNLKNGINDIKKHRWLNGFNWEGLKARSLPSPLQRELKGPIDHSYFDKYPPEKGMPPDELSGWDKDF
The conditions noted are these: at 0.1 µM.

Assay [17] deals with T6, cGMP-dependent protein kinase 2 (Homo sapiens). The conditions noted are these: at 1 µM.
Assay [18] concerns the target T7, cAMP-dependent protein kinase catalytic subunit PRKX (Homo sapiens) (UniProt P51817).
T7 sequence (whole entry): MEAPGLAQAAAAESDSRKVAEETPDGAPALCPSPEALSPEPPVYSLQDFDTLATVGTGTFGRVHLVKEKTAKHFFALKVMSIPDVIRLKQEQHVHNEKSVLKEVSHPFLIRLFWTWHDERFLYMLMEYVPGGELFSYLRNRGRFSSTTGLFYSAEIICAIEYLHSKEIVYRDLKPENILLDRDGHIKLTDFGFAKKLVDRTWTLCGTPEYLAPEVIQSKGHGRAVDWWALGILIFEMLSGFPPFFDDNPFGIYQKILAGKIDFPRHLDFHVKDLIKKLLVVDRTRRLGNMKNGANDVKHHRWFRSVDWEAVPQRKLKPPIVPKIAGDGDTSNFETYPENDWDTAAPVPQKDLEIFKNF
The conditions noted are these: at 0.1 µM.

Assay [19] has as its target T7, cAMP-dependent protein kinase catalytic subunit PRKX (Homo sapiens). The conditions noted are these: at 1 µM.
Assay [20] has as its target Rho-associated protein kinase 1 (Homo sapiens) (UniProt Q13464). The conditions noted are these: at 0.1 µM.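 Also: values are mean percent inhibition of ROCK1.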

Protein kinase C beta type (Homo sapiens), sequence (P05771 2-671 limits assumed): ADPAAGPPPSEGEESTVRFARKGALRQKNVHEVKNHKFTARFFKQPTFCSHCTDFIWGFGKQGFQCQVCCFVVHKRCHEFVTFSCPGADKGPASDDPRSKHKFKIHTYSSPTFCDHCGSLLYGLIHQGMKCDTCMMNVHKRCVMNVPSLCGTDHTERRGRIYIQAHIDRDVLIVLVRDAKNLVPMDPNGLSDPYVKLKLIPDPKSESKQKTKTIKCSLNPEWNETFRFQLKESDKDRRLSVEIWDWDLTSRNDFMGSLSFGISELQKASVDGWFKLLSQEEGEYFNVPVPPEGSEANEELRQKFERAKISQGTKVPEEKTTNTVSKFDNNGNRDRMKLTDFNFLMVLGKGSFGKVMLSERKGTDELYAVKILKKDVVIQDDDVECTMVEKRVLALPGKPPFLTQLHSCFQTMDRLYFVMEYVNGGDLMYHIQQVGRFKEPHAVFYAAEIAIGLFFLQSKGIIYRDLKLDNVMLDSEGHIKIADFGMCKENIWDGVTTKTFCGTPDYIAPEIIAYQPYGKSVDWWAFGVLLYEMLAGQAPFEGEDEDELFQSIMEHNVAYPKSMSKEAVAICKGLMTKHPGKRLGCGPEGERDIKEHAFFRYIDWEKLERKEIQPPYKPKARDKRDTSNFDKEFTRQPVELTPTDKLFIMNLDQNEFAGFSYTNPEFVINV
Rho-associated protein kinase 1 (Homo sapiens), sequence (Q13464 2-1354 limits assumed): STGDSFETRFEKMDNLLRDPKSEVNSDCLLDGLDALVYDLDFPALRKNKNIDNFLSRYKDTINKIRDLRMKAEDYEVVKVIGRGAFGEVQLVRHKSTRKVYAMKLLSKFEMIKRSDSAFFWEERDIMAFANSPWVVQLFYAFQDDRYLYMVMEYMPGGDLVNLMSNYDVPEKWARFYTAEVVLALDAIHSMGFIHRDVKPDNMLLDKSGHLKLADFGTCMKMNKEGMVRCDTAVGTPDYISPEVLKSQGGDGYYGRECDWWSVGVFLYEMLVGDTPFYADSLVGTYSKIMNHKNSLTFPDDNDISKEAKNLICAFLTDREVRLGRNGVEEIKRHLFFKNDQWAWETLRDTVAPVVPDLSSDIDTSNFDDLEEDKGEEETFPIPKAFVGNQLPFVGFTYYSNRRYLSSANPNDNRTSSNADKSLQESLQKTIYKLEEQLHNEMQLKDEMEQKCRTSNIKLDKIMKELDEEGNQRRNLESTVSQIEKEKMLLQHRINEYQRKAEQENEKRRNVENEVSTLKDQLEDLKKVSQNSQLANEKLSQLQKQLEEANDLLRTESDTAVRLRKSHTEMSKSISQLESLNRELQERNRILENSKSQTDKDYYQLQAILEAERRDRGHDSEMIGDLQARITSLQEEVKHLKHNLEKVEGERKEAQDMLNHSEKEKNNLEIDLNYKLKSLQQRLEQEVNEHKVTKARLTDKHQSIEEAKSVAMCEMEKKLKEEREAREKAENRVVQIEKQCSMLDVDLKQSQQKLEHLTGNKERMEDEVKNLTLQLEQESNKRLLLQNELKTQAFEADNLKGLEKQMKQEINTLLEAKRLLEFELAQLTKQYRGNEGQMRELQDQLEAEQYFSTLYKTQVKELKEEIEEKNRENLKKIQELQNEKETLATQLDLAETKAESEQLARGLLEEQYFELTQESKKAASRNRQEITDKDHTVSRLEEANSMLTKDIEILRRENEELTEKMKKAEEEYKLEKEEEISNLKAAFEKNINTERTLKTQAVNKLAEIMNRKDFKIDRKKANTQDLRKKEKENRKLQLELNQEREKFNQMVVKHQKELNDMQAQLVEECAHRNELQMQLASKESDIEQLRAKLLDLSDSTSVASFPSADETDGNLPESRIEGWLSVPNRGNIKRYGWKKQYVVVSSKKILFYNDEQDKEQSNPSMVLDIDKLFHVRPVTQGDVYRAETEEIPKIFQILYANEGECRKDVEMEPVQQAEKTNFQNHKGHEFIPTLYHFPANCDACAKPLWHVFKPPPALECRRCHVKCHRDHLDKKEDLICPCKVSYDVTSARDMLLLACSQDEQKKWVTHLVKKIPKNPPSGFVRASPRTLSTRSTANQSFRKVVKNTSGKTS

With `COc1ccc2c(-c3ccnc(Nc4cccc(OC(F)(F)F)c4)n3)cnn2n1`, the inhibition in assay [1] was 1.65%; in assay [2] it was 2.36%; in assay [3] it was 1.45%; in assay [4] it was 2.59%; in assay [5] it was 4.8%; in [6], 1.08%. Besides, the inhibition amounted to 5.19% in assay [7]; 3.42% in assay [8]; 6.19% in assay [9]; 3.92% in [10]; 5.35% in assay [11]; 3.53% in assay [12]. The inhibition in [13] worked out at 5.76%; in assay [14], 2.98%; in assay [15] it was 14.2%; in [16], 1.96%; in [17] it was 7.99%; in [18], 2.02%. Moreover, the values for the inhibition in assay [19] and in assay [20] were 3.71% and 1.01%, respectively.

Values taken from ChEMBL document CHEMBL1961873, “Compounds: GSK PKIS; Assays: Nanosyn kinase panel” (2012).
